# Laboratory results reported in PubChem BioAssay (Tox21).
# “And” between values parts separate entries of the source, which are not always exact repeats. Equal values may be shown once. Inconclusive results are not listed. Entries that show only a call come without a potency. A structure can be active in one record and inactive in another. The source made the active and inactive calls. Unless noted, calls follow the shape of the dose curve; as a rule, active = well fitted curve in the direction sought with a large enough effect in the repeat runs; inconclusive = weak or mixed curves; inactive = no such curve, though single readings can be large; an effect the other way counts as inactive or inconclusive.
# Columns and labels:
# [1] = qHTS assay to test for compound auto fluorescence at 460 nm (blue) in HEK293 cell free culture (AID 720681)
# Method in brief: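 Blue fluorescence (Ex 405/Em 460 nm, triamterene-equivalent) was read immediately after pin transfer of compound or DMSO into medium (DMEM, 10% FBS) without cells.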
# [2] = qHTS assay to test for compound auto fluorescence at 535 nm (green) in HEK293 cell free culture (AID 720682)
# Method in brief: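 DMEM + 10% FBS, cell-free; cpd or DMSO pinned in; Ex485/Em535 read; output as fluorescein-equivalent signal.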
# [3] = qHTS assay to test for compound auto fluorescence at 590 nm (red) in HEK293 cell free culture (AID 720683)
# Method in brief: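 Red-channel autofluorescence of compounds in culture medium (DMEM, 10% FBS), no cells, measured at 540/590 nm. Rose Bengal sodium is the reference fluorophore for equivalence.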
# [4] = qHTS assay to test for compound auto fluorescence at 460 nm (blue) in HepG2 cell free culture (AID 720685)
# Method in brief: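 Compound (23 nL) or DMSO pinned into cell-free MEM with 10% FBS; blue fluorescence read at 405/460 nm excitation/emission, expressed as auto-fluorescence equivalency to triamterene.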
# [5] = qHTS assay to test for compound auto fluorescence at 535 nm (green) in HepG2 cell free culture (AID 720686)
# [6] = qHTS assay to test for compound auto fluorescence at 460 nm (blue) in HepG2 cells (AID 720687)
# Method in brief: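 Blue-channel autofluorescence (Ex/Em 405/460 nm, triamterene-equivalent) was measured after 1 hr compound exposure at 37 C, 5% CO2. Cells were HepG2, plated overnight at 37 C in MEM plus 10% FBS.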
# [7] = target: Glucocorticoid receptor (Homo sapiens) (UniProt P04150); test: qHTS assay to identify small molecule agonists of the glucocorticoid receptor (GR) signaling pathway (AID 720691; active = well fitted activation curve with a large enough effect in the signal ratio in the repeat runs, not every such curve was filed as active; the % refers to the signal ratio)
# Method in brief: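 qHTS in GR-bla HeLa cells: 4 h settling at 37 C/5% CO2, 18 h compound incubation at 37 C, 2 h LiveBLAzer B/G FRET substrate at room temperature, fluorescence intensity measured.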
# [8] = target: Glucocorticoid receptor (Homo sapiens) (UniProt P04150); test: qHTS assay to identify small molecule antagonists of the glucocorticoid receptor (GR) signaling pathway (AID 720692; active = well fitted inhibition curve with a large enough effect in the signal ratio in the repeat runs, not every such curve was filed as active; the % refers to the signal ratio)
# Method in brief: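 Inhibition of glucocorticoid signalling is measured in HeLa cells with a GRE-controlled beta-lactamase reporter; cells are co-treated with compound and 5 nM dexamethasone (final) for 18 h before FRET substrate readout.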
# [9] = qHTS assay to identify small molecule antagonists of the glucocorticoid receptor (GR) signaling pathway - cell viability counter screen (AID 720693); also: nearly all actives have a fitted effect of over 55% in size
# [10] = qHTS assay for identifying genotoxic compounds that show differential cytotoxicity against isogenic chicken DT40 cell lines with known DNA damage response pathways - wild type cell line (AID 743012); also: nearly all actives have a fitted effect of over 60% in size; also: potency is read from the fitted curve at half-maximal effect
# Method in brief: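 First, wild type DT40 cells were plated at 300 per well and equilibrated about 0.5 h at 37 C/5% CO2. Next, compounds in DMSO were added and exposure lasted 40 h. Finally, CellTiter-Glo was added for 30 min at room temperature and luminescence recorded.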
# [11] = qHTS assay for identifying genotoxic compounds that show differential cytotoxicity against isogenic chicken DT40 cell lines with known DNA damage response pathways - Rev3 mutant cell line (AID 743014); also: nearly all actives have a fitted effect of over 55% in size; also: potency is read from the fitted curve at half-maximal effect
# [12] = qHTS assay to identify small molecule antagonists of the androgen receptor (AR) signaling pathway - cell viability counter screen (AID 743033; also: nearly all actives have a fitted effect of over 45% in size)
# [13] = qHTS assay to identify small molecule antagonists of the androgen receptor (AR) signaling pathway using the MDA cell line - cell viability counter screen (AID 743041; also: nearly all actives have a fitted effect of over 45% in size)
# Method in brief: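 Cells were plated at 3,000 per well and left 5 h. Compounds in DMSO were then pinned in, followed by R1881. After 16 h at 37C, CellTiter-Fluor fluorescence gave viability.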
# [14] = qHTS assay to test for compound auto fluorescence at 590 nm (red) in HepG2 cell free culture (AID 720684)
# Method in brief: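 Steps: dispense MEM/10% FBS medium, no cells; pin compound or DMSO vehicle; read red channel, Ex/Em 540/590 nm. Output given as Rose Bengal sodium equivalents.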
# [15] = qHTS assay for identifying genotoxic compounds that show differential cytotoxicity against isogenic chicken DT40 cell lines with known DNA damage response pathways - Rad54/Ku70 mutant cell line (AID 743015); also: nearly all actives have a fitted effect of over 60% in size; also: potency is read from the fitted curve at half-maximal effect
# [16] = target: Androgen receptor (Homo sapiens) (UniProt P10275); test: qHTS assay to identify small molecule antagonists of the androgen receptor (AR) signaling pathway (AID 743035; active = well fitted inhibition curve with a large enough effect in the signal ratio in the repeat runs, not every such curve was filed as active; the % refers to the signal ratio)
# Method in brief: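 Beta-lactamase FRET read (2 h RT incubation with LiveBLAzer B/G) following 16 h of compound plus R1881 treatment of AR-UAS-bla HEK293 cells, which had been pre-incubated 4 h at 37C.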
# [17] = target: Androgen receptor (Homo sapiens) (UniProt P10275); test: qHTS assay to identify small molecule agonists of the androgen receptor (AR) signaling pathway (AID 743036; active = well fitted activation curve with a large enough effect in the signal ratio in the repeat runs, with a control signal flat, not every such curve was filed as active; the % refers to the signal ratio)
# Method in brief: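 Screening used 2,000 AR-bla HEK293 cells per well, treated 16 h at 37C with test compounds in DMSO alongside positive and DMSO-only controls; beta-lactamase activity was then read by LiveBLAzer B/G FRET fluorescence after 2 h at room temperature.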
# [18] = target: Androgen receptor (Homo sapiens) (UniProt P10275); test: qHTS assay to identify small molecule agonists of the androgen receptor (AR) signaling pathway using the MDA cell line (AID 743040; also: nearly all actives have a fitted effect of over 20% in size)
# Method in brief: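 Cells plated, 5 h at 37C/0% CO2; compound or DMSO pinned; 16 h at 37C; ONE-Glo added; luminescence measured after 30 min at room temperature. Reporter line: MDA-kb2 with MMTV-luciferase responsive to AR and GR.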
# [19] = target: Androgen receptor (Homo sapiens) (UniProt P10275); test: qHTS assay to identify small molecule antagonists of the androgen receptor (AR) signaling pathway using the MDA cell line (AID 743042; also: nearly all actives have a fitted effect of over 55% in size)
# Method in brief: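 Antagonist mode: compounds plus R1881 agonist added to MDA-kb2 AR-luc cells, incubated 16 h at 37C. Luciferase reporter luminescence quantified, with multiplexed CellTiter-Fluor readout for cell viability.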
# Chain of Glucocorticoid receptor (Homo sapiens) (P04150 whole entry, looked up): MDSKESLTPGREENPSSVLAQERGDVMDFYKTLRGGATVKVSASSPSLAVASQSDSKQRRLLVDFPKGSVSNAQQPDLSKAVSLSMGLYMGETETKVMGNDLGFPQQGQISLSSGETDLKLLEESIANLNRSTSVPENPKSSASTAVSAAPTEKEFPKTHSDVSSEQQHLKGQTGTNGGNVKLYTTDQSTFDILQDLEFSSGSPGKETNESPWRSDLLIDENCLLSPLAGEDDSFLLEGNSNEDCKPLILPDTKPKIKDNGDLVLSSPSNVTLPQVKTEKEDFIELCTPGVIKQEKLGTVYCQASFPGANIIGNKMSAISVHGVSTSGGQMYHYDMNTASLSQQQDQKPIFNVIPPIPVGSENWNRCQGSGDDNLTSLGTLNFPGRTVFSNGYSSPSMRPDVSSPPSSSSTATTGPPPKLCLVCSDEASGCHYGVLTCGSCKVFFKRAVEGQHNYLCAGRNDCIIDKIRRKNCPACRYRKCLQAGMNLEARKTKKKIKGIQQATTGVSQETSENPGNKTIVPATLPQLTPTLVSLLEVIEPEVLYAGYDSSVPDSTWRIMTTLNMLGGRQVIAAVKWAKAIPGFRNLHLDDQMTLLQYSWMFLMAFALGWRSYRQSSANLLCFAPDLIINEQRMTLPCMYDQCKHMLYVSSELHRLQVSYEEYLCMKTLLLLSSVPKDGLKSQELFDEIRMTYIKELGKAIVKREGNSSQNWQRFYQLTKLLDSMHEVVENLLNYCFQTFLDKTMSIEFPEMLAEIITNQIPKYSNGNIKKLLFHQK
# Chain of Androgen receptor (Homo sapiens) (P10275 whole entry, looked up): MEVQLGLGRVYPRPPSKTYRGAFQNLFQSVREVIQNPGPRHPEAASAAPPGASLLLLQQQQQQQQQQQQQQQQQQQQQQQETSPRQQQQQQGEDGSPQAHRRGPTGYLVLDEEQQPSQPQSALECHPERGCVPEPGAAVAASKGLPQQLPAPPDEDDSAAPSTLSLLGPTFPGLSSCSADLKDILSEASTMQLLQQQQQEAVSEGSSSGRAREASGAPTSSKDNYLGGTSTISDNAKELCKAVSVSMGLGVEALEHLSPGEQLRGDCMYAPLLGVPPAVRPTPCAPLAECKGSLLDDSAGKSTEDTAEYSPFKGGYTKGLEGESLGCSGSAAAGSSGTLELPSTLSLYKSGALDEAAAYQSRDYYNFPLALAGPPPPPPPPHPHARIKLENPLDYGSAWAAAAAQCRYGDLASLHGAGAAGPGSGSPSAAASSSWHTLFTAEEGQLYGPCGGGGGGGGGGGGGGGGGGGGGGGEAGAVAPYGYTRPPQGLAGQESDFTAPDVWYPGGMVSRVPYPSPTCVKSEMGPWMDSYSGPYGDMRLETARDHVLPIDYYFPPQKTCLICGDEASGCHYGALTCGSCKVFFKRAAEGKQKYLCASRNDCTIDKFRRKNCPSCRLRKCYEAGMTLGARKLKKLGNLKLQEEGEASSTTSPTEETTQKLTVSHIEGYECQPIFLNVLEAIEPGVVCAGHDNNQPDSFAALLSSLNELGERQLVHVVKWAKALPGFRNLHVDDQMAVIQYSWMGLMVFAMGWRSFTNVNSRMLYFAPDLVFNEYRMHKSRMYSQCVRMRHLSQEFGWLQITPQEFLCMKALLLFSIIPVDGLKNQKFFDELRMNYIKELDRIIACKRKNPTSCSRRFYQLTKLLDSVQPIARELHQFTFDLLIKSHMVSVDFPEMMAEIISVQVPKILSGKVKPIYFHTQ
smiles,measurement,setting,value
CO[C@]1(NC(=O)CSC(F)F)C(=O)N2C(C(=O)O)=C(CSc3nnnn3CCO)CO[C@H]21,Potency,[1],inactive
same,outcome,[2],inactive
same,outcome,[3],inactive
same,Potency,[4],inactive
same,outcome,[5],inactive
same,Potency,[6],inactive
same,Potency,[7],inactive
same,Potency,[8],inactive
same,Potency,[9],inactive
same,Potency,[10],inactive
same,Potency,[11],inactive
same,Potency,[12],inactive
same,Potency,[13],inactive
CCCCCC#CC(=O)OC,Potency,[1],inactive
same,outcome,[2],inactive
same,outcome,[3],inactive
same,outcome,[14],inactive
same,Potency,[4],inactive
same,outcome,[5],inactive
same,Potency,[6],inactive
same,Potency,[9],inactive
same,Potency,[11],inactive
same,Potency,[12],inactive
same,Potency,[13],inactive
CC1(C)[C@@H](OC(=O)CCC(=O)O)CC[C@]2(C)[C@H]3C(=O)C=C4[C@@H]5C[C@@](C)(C(=O)O)CC[C@]5(C)CC[C@@]4(C)[C@]3(C)CC[C@@H]12,"fluorescence, % of fluorescent control",[1],-0.141% [at 18.6 µM] (inactive)
same,activity change,[2],-0.0002% [at 18.6 µM] (inactive)
same,"fluorescence, % of fluorescent control",[3],0.073% [at 18.6 µM] (inactive)
same,"fluorescence, % of Rose Bengal",[14],0.105% [at 18.6 µM] (inactive)
same,"fluorescence, % of fluorescent control",[4],0.0251% [at 18.6 µM] (inactive)
same,"fluorescence, % of fluorescein control",[5],0.0091% [at 18.6 µM] (inactive)
same,"fluorescence, % of fluorescent control",[6],-0.0128% [at 18.6 µM] (inactive)
same,Potency,[7],inactive
same,Potency,[9],inactive
same,Potency,[10],inactive
same,Potency,[11],inactive
same,Potency,[13],inactive
CN1C[C@H](C(=O)N[C@]2(C)O[C@@]3(O)[C@@H]4CCCN4C(=O)[C@H](Cc4ccccc4)N3C2=O)C[C@@H]2c3cccc4[nH]cc(c34)C[C@H]21,Potency,[1],inactive
same,outcome,[2],inactive
same,outcome,[3],inactive
same,Potency,[4],inactive
same,outcome,[5],inactive
same,Potency,[6],inactive
same,Potency,[7],inactive
same,Potency,[8],inactive
same,Potency,[9],inactive
same,Potency,[10],23.7 µM (active)
same,Potency,[11],29.8 µM (active)
same,Potency,[12],inactive
same,Potency,[13],inactive
CC(C)(c1ccccc1)c1ccccc1,Potency,[1],inactive
same,outcome,[2],inactive
same,outcome,[3],inactive
same,outcome,[14],inactive
same,Potency,[4],inactive
same,outcome,[5],inactive
same,Potency,[9],inactive
same,Potency,[10],inactive
same,Potency,[11],inactive
same,Potency,[15],inactive
same,Potency,[12],inactive
same,Potency,[13],inactive
NCCNCCO,Potency,[1],inactive
same,outcome,[2],inactive
same,Potency,[4],inactive
same,outcome,[5],inactive
same,Potency,[7],inactive
same,Potency,[8],inactive
same,Potency,[9],inactive
same,Potency,[10],inactive
same,Potency,[11],inactive
same,Potency,[15],inactive
same,Potency,[12],inactive
same,Potency,[13],inactive
C[C@@H](O)[C@H]1C(=O)N2C(C(=O)O)=C([C@H]3CCCO3)S[C@H]12,Potency,[1],inactive
same,outcome,[2],inactive
same,outcome,[3],inactive
same,outcome,[14],inactive
same,Potency,[4],inactive
same,outcome,[5],inactive
same,Potency,[9],inactive
same,Potency,[11],inactive
same,Potency,[12],inactive
same,Potency,[16],inactive
same,outcome,[17],inactive
same,outcome,[18],inactive
same,Potency,[13],inactive
same,Potency,[19],inactive
CC(C)(O)c1ccc(CNC(=O)c2cccnc2Oc2ccc3nonc3c2)cc1,Potency,[1],inactive
same,outcome,[2],inactive
same,outcome,[3],inactive
same,outcome,[14],inactive
same,Potency,[4],inactive
same,outcome,[5],inactive
same,Potency,[6],inactive
same,Potency,[7],inactive
same,Potency,[8],inactive
same,Potency,[9],inactive
same,Potency,[10],61.1 µM (active)
same,Potency,[11],68.6 µM (active)
same,Potency,[15],61.1 µM (active)
same,Potency,[13],inactive
CCCCCC[C@@H](O)C/C=C\CCCCCCCC(=O)O,Potency,[1],inactive
same,outcome,[2],inactive
same,outcome,[14],inactive
same,Potency,[4],inactive
same,outcome,[5],inactive
same,Potency,[7],inactive
same,Potency,[10],inactive and 29.8 µM (active)
same,Potency,[11],inactive
same,Potency,[15],inactive and 23.7 µM (active) and 48.6 µM (active)
same,Potency,[12],inactive
same,Potency,[13],inactive
NNC(=O)CP(=O)(c1ccccc1)c1ccccc1,Potency,[1],inactive
same,outcome,[2],inactive
same,outcome,[14],inactive
same,Potency,[4],inactive
same,outcome,[5],inactive
same,Potency,[7],inactive
same,Potency,[10],inactive
same,Potency,[11],inactive
same,Potency,[15],inactive
same,Potency,[12],inactive
